# Results with a measured potency or affinity are listed apart. A number with no mark means an inactive call.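 The calls were made as follows: active = fluorescent signal decreased by at least 40%; inconclusive = no clear call, values can overlap the other calls; inactive = the rest, including activity opposite to the expected direction.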
# Test: fibronectin fibrillogenesis inhibitors in fibroblasts, dose response, AH1F cells, Alexa488-fibronectin fluorescence, cherry-pick, set 2 (AID 1117283);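 also: AH1F fibroblasts given Alexa488-labelled fibronectin at 24 nM final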
# Conditions: Alexa488-fibronectin deposition fluorescence, overnight; series mostly up to 35 µM; activity change, negative = inhibition: at the top concentration
row,Compound,"activity change, negative = inhibition"
1,Cc1oc2ccc(O)cc2c1C(=O)c1ccc(Br)cc1,-1.43%
2,CO[C@@H]1CN(C)C(=O)c2ccc(NC(=O)c3ccc(-c4ccccc4)cc3)cc2OC[C@@H](C)NC[C@@H]1C,2.75%
3,CO[C@@H]1CN(C)C(=O)c2ccc(NC(=O)c3ccc(-c4ccccc4)cc3)cc2OC[C@@H](C)NC[C@H]1C,-2.89%
4,COC(=O)c1c(NC(=O)CN2CCN(c3ccccc3Cl)CC2)sc(C)c1C,3.46%
5,CN1CCN(C(=O)c2cccc(-c3cnc4cnc(-c5ccccc5Oc5ccccc5)cn34)c2)CC1,8.73%
6,C=CCC[C@H](Cc1ccc(F)cc1)C(=O)OC[C@H](Cc1c[nH]c2ccccc12)NC(=O)[C@@H](CC=C)CC(=O)N[C@@H](CO)Cc1ccccc1,-11.5%
7,CC(C)(C)c1cc(Cl)c(O)c(NC(=S)NC(=O)c2cccnc2)c1,3.41%
8,O=C(Nc1cc(Sc2nc3ccccc3s2)cc([N+](=O)[O-])c1)c1ccccc1F,10.8%
9,Cc1ccc(NC(=O)COC(=O)c2cc(Cl)ccc2[N+](=O)[O-])c(C)c1,-7.04%
10,COc1ccccc1N(CC(=O)N(CC(C)C)CC(C)C)S(=O)(=O)c1cccs1,2.52%
11,O=C(CC1Nc2ccccc2NC1=O)Nc1ccc2c(c1)OCO2 (configuration not stated),-12%
12,COC(=O)C[C@H]1CC[C@H]2[C@@H](COc3ccc(NC(=O)Cc4cccs4)cc3C(=O)N2C)O1,-7.74%
13,COC(=O)C[C@H]1CC[C@@H]2[C@@H](COc3ccc(NC(=O)Cc4cccs4)cc3C(=O)N2C)O1,4.16%
14,Cc1ccc(N(CC(=O)NCc2ccco2)S(=O)(=O)c2ccccc2)cc1,-11.7%
15,O=C(NCCS(=O)(=O)N1CCN(c2ccc(F)cc2)CC1)c1ccc(Br)o1,-8.57%
16,CCS(=O)(=O)c1ncc(Cl)c(C(=O)Nc2ccc(S(=O)(=O)N3CCC(C)CC3)cc2)n1,-6.19%
17,COCC(=O)Nc1ccc2c(c1)C(=O)N(C)[C@@H]1CC[C@@H](CC(=O)NCc3ccccc3Cl)O[C@@H]1CO2,-3.34%
18,Cc1cccc(N2CCN(S(=O)(=O)c3cn(C)cn3)CC2)c1C,3.91%
19,CC(NC(=O)CSc1ccc(S(=O)(=O)N2CCOCC2)cn1)c1ccc(Cl)cc1Cl (configuration not stated),2.14%

row,Compound,"activity change, negative = inhibition"
1,CCN(Cc1ccncc1)C(=O)c1ccc2c(c1)S(=O)(=O)c1ccccc1C2=O,-7.62%
2,CO[C@H]1CN(C)C(=O)c2cc(NC(=O)Nc3cc(Cl)cc(Cl)c3)ccc2OC[C@@H](C)NC[C@H]1C,1.09%
3,Cc1ccc(S(=O)(=O)N2CC[C@@H]3[C@H]2c2cc(-c4cccc(C(=O)N(C)C)c4)ccc2N[C@@H]3CO)cc1,1.91%
4,COCC(=O)Nc1ccc2c(c1)C(=O)N(C)[C@H]1CC[C@H](CC(=O)NCc3ccccc3Cl)O[C@@H]1CO2,-3.04% [at 30 µM]
5,CC(C)(C)[S@@](=O)N1Cc2cc(C(=O)NCc3ccccc3F)nc(-c3cccc(-c4ccncc4)c3)c2[C@H]1CCO,5.11%
6,CN1c2ccc(-c3ccccc3)cc2[C@H]2[C@H](CCN2C(=O)CN2CCOCC2)[C@@H]1CO,6.7%
7,COc1cccc(S(=O)(=O)N2CC[C@@H]3[C@H]2c2cc(-c4ccc(C#N)cc4)ccc2N[C@@H]3CO)c1,0.219%
8,Cc1ccc(S(=O)(=O)N2CC3(C)CN(S(=O)(=O)c4ccc(C)cc4)CC(C)(C2)C3=O)cc1,-0.415%
9,COCC(=O)Nc1ccc2c(c1)C(=O)N(C)[C@H]1CC[C@H](CC(=O)NCc3ccccc3Cl)O[C@H]1CO2,-9.35%
10,COC(=O)C[C@@H]1CC[C@H]2[C@H](COc3ccc(NC(=O)Cc4cccs4)cc3C(=O)N2C)O1,-4.43% [at 30 µM]
11,Cc1cc(C)c(S(=O)(=O)Nn2cnnc2)c(C)c1,-9.22%
12,CS(=O)(=O)N1CCN(c2ccc(NC(=O)c3ccc([N+](=O)[O-])o3)cc2)CC1,3.37%
13,CCCc1cc(C(=O)OC)c(NC(=O)CCC(=O)O)s1,8.2%
14,COc1ccc(CCNC(=O)C2CCN(Cc3nc(-c4ccccc4F)oc3C)CC2)cc1OC,7.77%
15,CO[C@H]1CN(C)C(=O)c2cc(NC(=O)Nc3ccc(Cl)c(Cl)c3)ccc2OC[C@@H](C)NC[C@@H]1C,-5.32%
16,C[C@H]1CN([C@@H](C)CO)C(=O)c2cc(-c3ccccc3)cnc2O[C@@H]1CN(C)Cc1ccccc1,-1.31%
17,C[C@H](CO)N1C[C@H](C)[C@H](CN(C)Cc2ccccc2)Oc2ncc(-c3ccccc3)cc2C1=O,2.38%
18,C[C@H](CO)N1C[C@H](C)[C@H](CN(C)C(=O)c2cccc(F)c2)Oc2ncc(-c3ccccc3)cc2C1=O,2.78%

# Source: PubChem BioAssay AID1117283 (Broad Institute, 2014)
